Bioassay records (PubChem)
The full list was thinned out, with hits kept by preference.
Ba CapD inh – blocks the Bacillus anthracis CapD enzyme; purified CapD enzyme, fluorescence intensity read-out; hits give low values; z-score (test concentration not listed); hit rate 0.23% among 140,000; in the data active means z-score mostly below about -2.9, no sharp cut-off; inactive means mostly above about -1.9
A number is an active result; i = inactive.

SMILES | Ba CapD inh
Cc1cc(C(=O)O)ccc1-n1c(C)ccc1C | i
O/N=C/c1c[nH]c2ccccc12 | i
Cc1ccc(/C(N)=N/OC(=O)Oc2ccccc2)cc1 | i
CCCCC1(C)OC(=O)C(=Cc2ccc(OCC)c(OC)c2)C(=O)O1 (stereo unspecified) | i
O=C(NCCNc1nccc(C(F)(F)F)n1)c1ccco1 | i
Fc1ccc(-c2[nH]ncc2CN2CCN(Cc3ccccc3)CC2)cc1 | i
Cn1cccc1/C=N/n1cnnc1 | -5.5
CSC(SC)=C(C#N)c1ccccn1 | i
Cc1nc2ccc(NC(=O)c3cccc(Br)c3)cc2s1 | i
CCCCC1(C)OC(=O)C(=Cc2ccc(Br)o2)C(=O)O1 (stereo unspecified) | -4.4
CC(C)CS(=O)(=O)C1=NN2C(=N)/C(=C\c3ccco3)C(=O)N=C2S1 | -4.1
c1nc(NCc2ccc3c(c2)OCO3)c2nc3n(c2n1)CCCCC3 | i
COC(=O)c1ccccc1-n1cnc2ccccc2c1=O | i
CCOC(=O)C1CCN(C(=O)C2c3ccccc3C(=O)N3CCc4ccccc4C23)CC1 (stereo unspecified) | i
Cc1ccc2oc(=O)c3cnn(CC(=O)NCCCN4CCc5ccccc5C4)c3c2c1 | i
CCCN1C/C(=C\c2ccc(N(C)C)cc2)C(=O)/C(=C/c2ccc(N(C)C)cc2)C1 | i
O=C1CC(c2cccc(F)c2)C2=C(CC(c3ccc(F)cc3)CC2=O)N1 (stereo unspecified) | i
CN(C)C(=O)/C(=C/C=C/c1ccccc1)NC(=O)c1ccccc1 | i
CCc1ccc(NS(=O)(=O)c2ccc3[nH]cc(C(=O)N4CCCC4)c(=O)c3c2)cc1 | -5.9
N#CC(C#N)=C(N)/C(C#N)=C/c1ccc(-c2cccc(C(=O)O)c2)o1 | -4
COC(=O)C1=CCCN(C)C1 | i
CCOC(=O)CCc1n[nH]c(=O)[nH]c1=O | i
Cc1cc(=O)oc(C)c1C(=O)NCc1c(F)cc(F)cc1F | -5.9
C/C(=N\O)c1ccc2c(c1)CCO2 | i
COCCCNC(=S)N/N=C/c1ccc(N(C)C)cc1 | i
SMILES | Ba CapD inh
O=C1NCCN1CCNS(=O)(=O)c1ccc(F)cc1 | i
O=C(N=Nc1c(O)[nH]c2ccccc12)C(O)c1ccccc1 (stereo unspecified) | i
Cn1c(CO)nc2cc(N=Cc3ccc(O)cc3O)ccc21 | i
CCCCSC1=C(C#N)C(=O)NC(c2ccco2)S1 (stereo unspecified) | i
O=C(ON1C(=O)CCC1=O)c1ccc(Cl)cc1Cl | -4
CN1C(=O)C(=Cc2cccn2C(C)(C)C)C(=O)N(C)C1=S | i
Cc1ccc(C)n1-c1ccc(C(=O)O)cc1O | -9
O=C(O)CN1C(=O)/C(=C\c2cc(Cl)cc(Br)c2O)SC1=S | i
CCOC(=O)C1=C(N)n2c(s/c(=C\c3ccco3)c2=O)=C(C#N)C1c1ccco1 (stereo unspecified) | i
CCCS(=O)(=O)c1cc2cc(Cl)ccc2oc1=O | i
O=C(ON1C(=O)CCC1=O)c1ccccc1Cl | i
COc1ccc(/C=C/C(=O)O)cc1S(=O)(=O)N1CCc2ccccc2C1 | i
O=C1/C(=C/c2cc([N+](=O)[O-])cc(Br)c2O)SC(=S)N1c1ccc([N+](=O)[O-])cc1 | i
O=C(O)CN1C(=O)/C(=C\c2ccc(-c3ccc([N+](=O)[O-])cc3Cl)o2)SC1=S | i
CCN(CCN(C)C)C(=O)Cn1ncc2c1-c1ccccc1OC2 | i
CN(C)c1ccc(CN2CCN(CCOC(=O)NCc3csc4ccccc34)CC2)cc1 | i
CC(C)NC(=O)Cn1ncc2c1-c1ccccc1OC2 | i
CC1(C)CC(=O)C2=C(C1)NC1=C(C(=O)CC(C)(C)C1)C2c1ccccc1 | i
O=S(=O)(c1ccccc1)N1CCC2(CC1)OCCO2 | i
CC[n+]1c(/C=C/N(C)c2ccccc2)sc2ccc(OC)cc21 | i
CCOc1ccc(N=c2scc(-c3ccc(S(=O)(=O)N4CCCCC4)cc3)n2CCCO)cc1 | i
O=C(CSC1CCCCC1)N1CCCC1 | i
Nc1ccccc1C(=O)Cc1ccccc1 | i
CC(C(=O)O)N1C(=O)/C(=C/c2ccccc2Cl)SC1=S (stereo unspecified) | i
Cc1c(C(=O)O)sc2nc3n(c(=O)c12)CCC3 | -5.2
SMILES | Ba CapD inh
CN(C)/C=C/C(=O)c1ccccc1 | -4.9
CCc1ccc(N2C(=O)/C(=C/c3cccn3C(C)(C)C)C(=O)NC2=S)cc1 | i
O=C(NCc1ccco1)c1sc2ccccc2c1Cl | i
COc1cc(/C=C2/SC(=S)NC2=O)ccc1OC(=O)c1cccc(C)c1 | i
CN1/C(=C/C(=O)c2ccco2)Sc2ccccc21 | i
CCC(C)N1Cc2ccccc2N(CC)C1c1ccccc1F (stereo unspecified) | -4.3
COc1cccc2cc(C(=O)Nc3ccccc3)c(=Nc3ccc(C(=O)O)cc3)oc12 | i
Cc1c(-c2csc(-c3ccno3)n2)sc2ccccc12 | -3.5
CC(=O)N(C(C)=O)c1nc(-c2ccccc2)cn1/N=C/c1ccccc1 | -7.1
COc1ccc(CCNC(=O)c2c(C)cc(=O)oc2C)cc1OC | i
c1ccc(-c2noc(CCC3CCCC3)n2)cc1 | i
O=C1c2ccccc2C(=O)N1N1C(=O)c2ccccc2C1=O | i
CCOc1cc2c(cc1OCC)C1C(C(=O)N3CCCC3)c3ccccc3C(=O)N1CC2 (stereo unspecified) | i
